Assay outcomes (PubChem)
Many of the other results were omitted from the sample, so hits are more common in it than they were.
TDP-43 rescue: rescues yeast from TDP-43 toxicity | yeast TDP-43 toxicity rescue, BacTiter-Glo growth, 24 h | Potency, µM (top dose mostly 46.1 µM), most hits filed as activators | 45,000 compounds, 0.45% hits | AID 1347073; active = well fitted activation curve with a large enough effect; note: 0% is about no effect; nearly all actives have a fitted effect of over 55% in size
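TDP-43-expressing yeast, pregrown in raffinose, seeded at OD600 0.02 in galactose medium with compound for 24 hr at 30 deg C. Growth read by BacTiter-Glo luminescence, so rescue of toxicity appears as activation.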
The depositor's hits bear a star; i = inactive. Potency is the fitted concentration of half-maximal effect.

SMILES	TDP-43 rescue
CC(O)(c1ccc(F)c(F)c1)c1nc(-c2ccc(Cl)cc2)cs1 (centres undefined)	i
CN(c1nc2ccccc2nc1Cl)S(=O)(=O)c1ccccc1	12.6µM*
OCCCNc1ncnc2c1ncn2[C@H]1CN(Cc2cccs2)C[C@@H](CO)O1	i
CC(C)Cc1ccc(-c2ccc3nccn3c2)cc1	i
CC(O)(c1ccccc1)c1nc(-c2cccc(C(=O)O)c2)cs1 (centres undefined)	i
CCN(CC)c1nc(Oc2ccc(C(=O)NN)cc2)nc(Oc2ccc(C(=O)NN)cc2)n1	i
COc1ccccc1-c1cc2nc(NCCc3ccncc3)ccn2n1	i
CC(C)CNC(=O)c1c(F)c(F)c(F)c(F)c1F	i
CCCC(=O)Nc1cc(-c2nnc3c4ccccc4c(C)nn23)ccc1C	i
COc1ccc(-c2nc(CNS(=O)(=O)c3ccc(C)cc3)cs2)cc1	i
